High-throughput results deposited in PubChem BioAssay by several laboratories.
STAT3 inh – IL-6 driven STAT3 reporter inhibitors, primary screen, U3A cells, luciferase, luminescence, MLSCN library. AID 862, 2007. IL-6 STAT3-luciferase reporter; host cell line lacks STAT1. 190,000 tested, 0.89% active. inhibition, % at 5.5 µM;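 active means inhibition above the mean inhibition across all screened compounds plus 3 SD, cut at about 44% in these data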;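 further: 0% = DMSO only wells and 100% = 100 µM nifuroxazide control wells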
PPC-1+TRAIL kill – compounds killing PPC-1 cancer cells with TRAIL present, primary screen, TRAIL potentiator project, ATPLite luminescence, uHTS | 220,000 tested, 0.41% active | AID 1443, 2008 | PPC-1 cells + TRAIL, ATPLite viability luminescence | cell killing (% activity), % at 4 µM or 5 µM;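 active means cell killing above 50% in the first pass at 4 µM, then a duplicate retest at 5 µM averaging 50% or more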;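 further: plate controls were cells with TRAIL plus DMSO for no effect and medium-only wells lacking cells for full effect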
TRAIL sens C8 – viability loss with TRAIL in NB7+C8 cells, primary screen, TRAIL sensitizer project, cell-based, ATPlite luminescence | 360,000 tested, 1% active | inhibition (viability loss, TRAIL sensitization), % at 10 µM;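 active means compounds causing at least 50% loss of cell viability in the single-dose screen, relative to plate controls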
STAT1 blocker – STAT1 signaling inhibitors, primary screen, cell-based, HTS, luciferase reporter; AID 920, 2007; inhibition, % at 5.5 µM; 200,000 tested, 0.35% active; NIH 3T3 STAT1-luciferase reporter, IFN-gamma, luminescence;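 active means inhibition above a set limit, the mean inhibition across all tested compounds plus 3 SD, cut at about 34% in these data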;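 further: 0% = IFN-gamma with DMSO and 100% = IFN-gamma with 300 µM nifuroxazide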
HSP90 refold inh – HSP90 inhibitors, primary screen, cell lysate, luminescence; Heat shock protein HSP 90 (rabbit reticulocyte lysate; luciferase refolding); 290,000 tested, 0.91% active; inhibition, % at 5.6 µM; Rabbit reticulocyte lysate, luciferase refolding luminescence, 3 h;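 active means inhibition above the screen-wide mean plus 3 SD, computed separately per campaign, cut at about 16% in these data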;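 further: 0% = DMSO wells and 100% = 60 µM geldanamycin wells; inhibitors lower the luminescence because luciferase stays unfolded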
HSF1 inhib – HSF1 inhibitors in luciferase reporter cells, primary screen, cell-based, NIH3T3, luminescence; NIH3T3-HGL HSE-luciferase, MG132-induced, luminescence 8 h; active compounds read low; activity change, negative = inhibition, % at 7.5 µM (by protocol); 300,000 tested, 0.77% active; AID 2098, 2009;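 active means more than half of replicate wells show activity change below -50%, luminescence cut by over half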;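 further: luciferase reports HSF-1 transcriptional activity via heat shock element; 0% = median of DMSO wells and -100% = zero luminescence signal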
Active calls of the source: *; / = no result given. This is a sample that favours compounds with a hit; in the whole collection about 2.4% have one here.

SMILES | STAT3 inh | PPC-1+TRAIL kill | TRAIL sens C8 | STAT1 blocker | HSP90 refold inh | HSF1 inhib
CCCNC(=O)C1(C)CCCN(C(=O)c2ccc(F)cc2Cl)C1 (centres undefined) | / | / | 2 | / | / | /
CCCCCC(=O)N1C[C@H](n2cc(COC(=O)c3ccccc3)nn2)[C@@H](O)C[C@@H]1c1ccc(Cl)cc1 | / | / | 58* | / | / | /
CCc1nc2c(OCCC3CCCCC3)cccn2c1N(C)C(=O)c1ccc(C)cc1 | / | / | 10 | / | / | /
CCOc1cc(CNCCc2ccc(S(N)(=O)=O)cc2)ccc1OCc1ccc(Cl)cc1 | 29 | 27 | 73* | 22 | 4 | 6
COC(=O)c1cc(=O)n(-c2ccccc2)c(=Nc2ccccc2)s1 | -2 | 4 | 5 | 0 | 2 | 22
C[C@@H]1CN([C@H](C)CO)C(=O)CCCn2nncc2CO[C@H]1CN(C)Cc1ccc2c(c1)OCO2 | / | / | -8 | / | / | /
COc1ccc(C2N=C(N)N=C(N)N2c2ccc(C)cc2)cc1 (centres undefined) | -7 | 1 | -10 | 1 | 0 | -6
C/C(=N\NC(=O)c1ccccc1O)c1ccc(Br)s1 | 4 | 41 | 54* | 0 | 1 | 14
CC(C)CCNC(=O)c1cc(S(=O)(=O)N2CCC3(CC2)OCCO3)ccc1F | / | / | -9 | / | / | /
N/C(=N\OC(=O)c1cccc(Cl)c1)c1cccnc1 | 4 | 21 | 64* | -16 | -1 | 16
COc1ccc(C(=O)Nc2nc3cc4c(cc3s2)OCO4)c(OC)c1 | / | 34 | 51* | / | -2 | -2
O=C(CSC(=S)N1CCCCC1)Nc1ncc2c(n1)CCCC2=O | / | -9 | 6 | / | 1 | -52*
O=C(COC(=O)/C=C/c1ccc(C(F)(F)F)cc1)NC1CC1 | / | / | 0 | / | / | -56*
COc1ccc(Br)cc1S(=O)(=O)Nc1ncccc1C | 4 | -10 | -2 | -3 | -6 | -88*
COc1cc(O)oc1C=Nc1ccc(Cl)cc1 | 21 | 10 | -20 | -1 | -1 | -1
CCC(C)[C@H]1CNC(=O)C(=O)N1CC1CCCCC1 (some centres undefined) | / | / | -15 | / | / | /
O=C(CSc1nnc(CCc2ccccc2)n1-c1ccc(Cl)cc1)c1ccccc1 | -9 | 7 | 26 | 6 | -1 | -60*
COc1ccc(/C(N)=N/OC(=O)c2c(-c3ccccc3Cl)noc2C)cc1OC | / | / | 93* | / | 1 | -3
COc1ccc(NC(=S)NC(NC(=O)/C=C/c2ccccc2)C(Cl)(Cl)Cl)cc1 (centres undefined) | 22 | 18 | 19 | -6 | 2 | -8
CCN(CC)c1ccc2c(c1)oc(=O)c1c(Cl)cc(=O)oc12 | -3 | 9 | 70* | 1 | 6 | 63
CC(C)n1c(/C=C/c2ccccc2)nc2ccccc21 | 9 | 33 | 52* | -14 | 3 | 79
Cc1ccc(C)c(NC(=O)CN(C)C(=O)c2ccc(COc3ccccc3)cc2)c1 | / | / | -10 | / | / | /
O=C1c2ccccc2C(Nc2ccc3c(c2)OCCO3)N1c1ccc(Cl)cn1 (centres undefined) | 18 | 7 | -2 | -12 | -1 | -54*
CCO[C@@H]1OC(C(=O)NCc2nc3ccccc3[nH]2)=C[C@H](c2cn(C(C)=O)c3ccccc23)[C@H]1CCCO | / | 16 | -2 | 8 | 16* | -6
COC(=O)C1=C(C)N(CCCC(=O)O)C(=O)NC1c1ccc([N+](=O)[O-])cc1 (centres undefined) | / | / | -13 | / | / | -1
SMILES | STAT3 inh | PPC-1+TRAIL kill | TRAIL sens C8 | STAT1 blocker | HSP90 refold inh | HSF1 inhib
COc1ccccc1-c1cc2nc(-c3ccccc3)cc(N3CCN(C(=O)c4ccco4)CC3)n2n1 | / | / | 75* | / | / | /
FC(F)(F)C1=Nc2cccc3cccc(c23)N1 | / | / | 51* | / | / | /
CCN(CC)C(=O)C1CCCN(C(=O)c2cc(COc3ccc4ncccc4c3)on2)C1 (centres undefined) | / | / | 1 | / | -1 | 0
Cc1ccc(C)c(OCC(=O)Nc2cccc(C(=O)O)c2)c1C | -10 | 4 | -8 | -10 | 1 | 15
Cc1ccc(Cn2ncc(Cl)c(Cl)c2=O)cc1 | -6 | 15 | 91* | 11 | 1 | 26
Cc1ccc(C(=O)N/C(=C\c2ccc(-c3ccccc3[N+](=O)[O-])o2)C(=O)NCCN(C)C)cc1 | / | / | 54* | / | 6 | 26
O=C(N/N=C\c1cn[nH]c1-c1ccccc1)c1cccs1 | -3 | 8 | -2 | -22 | -3 | -74*
CCNC(=S)NNC(=O)c1cc(-c2cccc(OCC)c2)nc2ccccc12 | 5 | 16 | 8 | 0 | 0 | 1
CCn1c(SCC(=O)c2[nH]c(C)c(C(C)=O)c2C)nnc1-c1cccs1 | 30 | 12 | 5 | 15 | 0 | 4
Cc1csc(-c2nc3ccccc3n2C(C(=O)NC(C)(C)C)c2ccccc2)c1 (centres undefined) | / | / | 6 | / | / | /
NC1=C(Cl)C(=O)c2ccc(S(N)(=O)=O)cc2C1=O | / | / | 92* | / | / | /
COc1cccc(NC(=O)Nc2nnc(Cc3ccccc3F)s2)c1 | / | / | 10 | / | -1 | -67*
O=c1c2cccnc2[nH]c(=S)n1CCCN1CCN(c2ccc(F)cc2)CC1 | -1 | -4 | 13 | 2 | -1 | 6
CN(C)CC(CCC(CN(C)C)C(=O)c1ccccc1)C(=O)c1ccccc1 (centres undefined) | / | 52* | 16 | / | 4 | -69*
O=C(O)C[C@@H]1C(=O)O[C@@H]2C(COC(=O)c3cc(O)c(O)c(O)c3)O[C@@H](OC(=O)c3cc(O)c(O)c(O)c3)[C@@H](OC(=O)c3cc(O)c(O)c4c3[C@H]1[C@H](O)C(=O)O4)[C@H]2OC(=O)c1cc(O)c(O)c(O)c1 (some centres undefined) | / | 17 | / | / | / | /
CC1(C)C(=O)C2(C(=O)NCc3ccccc3)CCC1C2 (centres undefined) | -3 | -5 | -4 | 2 | 17* | -31
O=C(CN1C(=O)c2ccccc2S1(=O)=O)NCc1ccccc1Cl | 5 | 4 | -2 | -10 | -2 | -1
[O-][n+]1cccc2c(Br)cc(Br)c(O)c21 | -24 | 8 | -4 | -4 | 1 | 7
CC1=C(SCc2ccccc2)C(=O)c2ccccc2C1=O | / | / | 51* | / | / | /
